Hit rate of the full screen: of about 420,000 compounds, about 64,000 (15%) were called active. Roughly 27% stayed inconclusive and do not appear here. Calls come from the whole dose curve; as a rule, active = well fitted inhibition curve with a large enough effect; inconclusive = small, poorly fitted or top-dose-only effect; inactive = flat fitted curve, though single readings scatter. Only a sample is shown. A call without a number means that no potency is given here.
test: qHTS for Inhibitors of human tyrosyl-DNA phosphodiesterase 1 (TDP1): qHTS in cells in absence of CPT; conditions: DT40 Tdp1-/- hTDP1 cells, no CPT, ATP luminescence, 48 h; activity change, negative = growth inhibition: at 46.2 µM (top of the series); note: nearly all actives have a fitted effect of over 55% in size
Procedure, shortened: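 DT40 Tdp1-/-;hTDP1 cells, no CPT (DMSO vehicle only), 400 cells/well; compounds pin-transferred; ≥48 hr, 37 °C; CellTiter-Glo 30 min RT dark, luminescence read.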
Potency is the fitted concentration of half-maximal effect.

Row | Structure (SMILES) | Potency | activity change, negative = growth inhibition
1 | O=C1[C@H]2[C@@H](c3ccc(C(F)(F)F)cc3)N[C@]3(CCCN(Cc4ccc(Br)cc4)C3=O)[C@H]2C(=O)N1Cc1ccccc1 | 23.1 µM (active) | –
2 | CCOC(=O)C1CCN(c2ncnc3c2c(-c2ccccc2)cn3-c2cccc(C)c2)CC1 | 23.1 µM (active) | –
3 | CCOC(=O)C1CSC(CC(=O)Nc2ccc(OCC)cc2)C(=O)N1 (stereo not given) | inactive | –
4 | Cc1ccc(NC(=O)[C@H](Cc2ccccc2)NC(=O)CC[C@H]2O[C@@H](n3ccc(=O)[nH]c3=O)[C@H](O)[C@@H]2O)cc1C | inactive | –
5 | COC(=O)c1ccc(S(=O)(=O)c2ccc(C(=O)OC)s2)s1 | inactive | –
6 | CCC(=O)Nc1ccc2c(c1)nc(CCN1CCN(C)CC1)n2C | inactive | –
7 | Cc1nnc(N/N=C/c2cccs2)[nH]c1=O | inactive | –
8 | Cc1cc(C)cc(N(CCC#N)C(=O)CN2C(=O)NC3(CCCC3)C2=O)c1 | inactive | –
9 | Cc1ccc(NC(=S)N(Cc2ccco2)C(C)c2cccs2)cc1 (stereo not given) | inactive | –
10 | Cc1ccc(Cl)cc1NC(=O)CCC(=O)N1CC(C)Sc2ccccc21 (stereo not given) | 18.4 µM (active) | –
11 | Cc1ccccc1OCC(=O)Nc1ccc(N2CCN(C(=O)C(C)C)CC2)c(Cl)c1 | 6.51 µM (active) | –
12 | Cc1ccc(N/N=C2\COC(C)(C)CC2=O)cc1 | inactive | –
13 | Cc1cc(C)cc(NC(=O)c2cccc(NC(=O)C3C4CC5OC(=O)C3C5C4)c2)c1 (stereo not given) | inactive | –
14 | N#Cc1cccc(CN2CCC(=O)N(CCO)CC2)c1 | inactive | –
15 | CCCCn1c(N)c(N(CCOC)C(=O)CSCC(=O)Nc2cccc(C)c2)c(=O)[nH]c1=O | inactive | –
16 | COc1ccc(C2CC(=O)Nc3cc(C)c(C)cc32)c(OC)c1OC (stereo not given) | 20.6 µM (active) | –
17 | Cc1cc(O)ccc1NC1=CC(=O)CC(C)(C)C1 | inactive | –
18 | O=C(NCc1ccccc1Cl)C1CCCO1 (stereo not given) | inactive | –
19 | Cc1cc(C(=O)COc2ccc(Br)cc2F)c(C)n1C1CC1 | 3.26 µM (active) | –
20 | CCN(CC)C(=O)c1ccc(O)c(OC)c1 | inactive | –
21 | Cc1ccc(OCC(=O)OC(C)CN(C)Cc2ccccc2)cc1 (stereo not given) | inactive | –
22 | O=Cc1cn(-c2ccccc2)nc1-c1ccccn1 | inactive | –
23 | COc1ccc(/C=C2\NC(=O)[C@@H]3Cc4ccccc4CN3C2=O)cc1 | – | -8.4% [at 9.04 µM] (inactive)
24 | O=C1COc2ccc(C(=O)COC(=O)CCOc3ccccc3)cc2N1 | inactive | –
25 | O=C(O)c1ccccc1-c1ccccc1C(=O)Nc1ccccc1Br | inactive | –

Row | Structure (SMILES) | Potency | activity change, negative = growth inhibition
26 | Cc1ccc(C(=O)NCC(=O)OCC(=O)NC2CCCCCCC2)cc1 | inactive | –
27 | O=C(Nn1cnc2ccccc2c1=O)c1ccc(F)cc1Cl | inactive | –
28 | COC(=O)C1=CN(Cc2ccc(OC)cc2)C=C(C(=O)OC)C1c1ccc(O)c(OC)c1 | inactive | –
29 | COCCNC(=O)CCCN1C(=O)c2ccccc2Sc2ncccc21 | inactive | –
30 | CCn1c(CSc2nncn2-c2ccc(OC)cc2)nc2cc(S(=O)(=O)N(C)C)ccc21 | inactive | –
31 | CC[C@@H](C)[C@H](NC(=O)CCc1c(C)c2cc3c4c(oc3c(C)c2oc1=O)CCCC4)C(=O)O | inactive | –
32 | COc1ccccc1CC(NC(C)=O)C(=O)NC1CCN(C(=O)Nc2ccccc2Cl)CC1 (stereo not given) | inactive | –
33 | O=C(Cc1ccc(S(=O)(=O)N2CCOCC2)s1)N1CCN(c2ccc(C(F)(F)F)cc2[N+](=O)[O-])CC1 | 9.2 µM (active) | –
34 | O=c1cccc(-c2ccc(Br)cc2)o1 | inactive | –
35 | CNc1cncc(-c2cccc(C(=O)N3CCOCC3)c2)n1 | inactive | –
36 | CCCN1C2CCCC1CC(NC(=O)c1cccc(OC)c1)C2 (stereo not given) | inactive | –
37 | CONC(=O)c1cc(OCC(F)(F)F)ccc1OCC(F)(F)F | inactive | –
38 | O=C(CSc1nc2nccnc2c(=O)n1Cc1cccs1)Nc1ccccc1F | inactive | –
39 | NS(=O)(=O)c1ccc(CCNC(=O)c2nc(CS(=O)(=O)c3ccc(Cl)cc3)no2)cc1 | inactive | –
40 | O=C(NCCc1ccc(Cl)cc1)C1CC(=O)N(C2CCCCC2)C1 (stereo not given) | inactive | –
41 | CCCCc1ccc(NC(=S)NCCCN2CCOCC2)cc1 | inactive | –
42 | CC(C)c1ccc(S(=O)(=O)NC2CCCC2)cc1 | inactive | –
43 | CCn1ccnc1CN1CCCC(C(=O)c2ccc3c4c(cccc24)CC3)C1 (stereo not given) | 4.61 µM (active) | –
44 | CCC(=O)c1ccc(N2CCN(C(=O)c3cc([N+](=O)[O-])ccc3F)CC2)c(F)c1 | 16.4 µM (active) | –
45 | COc1cc(CNCc2ccc(OC)c3ccccc23)cc(OC)c1OC | 11.6 µM (active) | –
46 | Cc1cccc(C)c1NC(=O)CSc1ccc([N+](=O)[O-])cn1 | inactive | –
47 | Cc1ccc(-c2nc3c(cnn3-c3ccccc3)c(=O)o2)cc1 | inactive | –
48 | COC(=O)c1ccc(S(=O)(=O)N(CCO)Cc2ccccc2)n1C | inactive | –
49 | O=[N+]([O-])c1cc(S(=O)(=O)Nc2cccc(Cl)c2)ccc1N=Nc1c(O)[nH]c2ccccc12 | 25.9 µM (active) | –
50 | COc1cccc(OC)c1C(=O)NC(=S)NCc1ccco1 | inactive | –

Row | Structure (SMILES) | Potency | activity change, negative = growth inhibition
51 | O=C1CC(Sc2ncn[nH]2)C(=O)N1c1ccccc1 (stereo not given) | 11.6 µM (active) | –
52 | Cn1nccc1C(=O)NCC1CCC2(CCN(Cc3c(O)ccc4ccccc34)CC2)O1 (stereo not given) | inactive | –
53 | O=C(Cn1c(=O)sc2ccccc21)Nc1nc2c(s1)CCCC2 | inactive | –
54 | COc1cccc(CN2CCC(C(=O)NC(c3ccc4c(c3)OCO4)c3ccccn3)CC2)c1 (stereo not given) | inactive | –
55 | CN(CCc1ccccc1)C(=O)c1cccc(NC(=O)Cc2cccc(NC(=O)C3CCCN(C(=O)CCc4ccccc4)C3)c2)c1 (stereo not given) | 13 µM (active) | –
56 | Cc1c(CCC(=O)N[C@@H](CC(C)C)C(=O)O)c(=O)oc2c(C)c3oc4c(c3cc12)CCCC4 | inactive | –
57 | O=C1CCC/C=C\C[C@@H](CC(=O)N(CCO)Cc2ccccc2)C(=O)NCCO1 | inactive | –
58 | COc1ccc(N2CCN(C(=O)CNC(=O)c3ccc(Br)o3)CC2)cc1 | inactive | –
59 | Cn1c(=O)c2c(nc(SCC(=O)Nc3ccc(F)cc3)n2Cc2ccccc2)n(C)c1=O | 4.61 µM (active) | –
60 | C#CCN(N(C)c1ncc(C(F)(F)F)cc1Cl)S(=O)(=O)c1ccc2ccccc2c1 | inactive | –
61 | O=C(CCS(=O)(=O)Cc1ccccc1)Nc1ccc2c(c1)OCCO2 | inactive | –
62 | COc1ccccc1CNC(=O)Cn1nc(C)c2nn(-c3ccc(Cl)cc3)c(C)c2c1=O | 23.1 µM (active) | –
63 | O=C(O)c1ccc(/C=C2\SC(=S)N(NC(=O)c3ccc(Br)cc3)C2=O)cc1 | inactive | –
64 | O=C(CCn1nnc2ccccc2c1=O)N[C@@H](Cc1c[nH]c2ccccc12)C(=O)O | inactive | –
65 | COc1ccc2cc(-c3nc(Cl)c4c5c(sc4n3)CC(C)CC5)c(=O)oc2c1 (stereo not given) | inactive | –
66 | COC(=O)c1cnn2c(C(F)(F)F)cc(-c3ccco3)nc12 | inactive | –
67 | C/C(=N\NC(=O)CNc1cccc2ccccc12)c1ccc(Br)s1 | 8.2 µM (active) | –
68 | COc1ccccc1NC(=O)[C@H](COCc1ccccc1)NC(=O)OC(C)(C)C | 18.4 µM (active) | –
69 | COc1ccc(C)cc1NC(=O)CCS(=O)(=O)c1cccc2nonc12 | inactive | –
70 | COCCn1c(=O)c(C)nc2cnc(N(C)C)nc21 | inactive | –
71 | CCOC(=O)N1CCN(c2c(NCCCN3CCCC(C)C3)c(=O)c2=O)CC1 (stereo not given) | inactive | –
72 | Cc1ccc(Cn2c(=O)n(CCCC(=O)NCc3ccccc3Cl)c(=O)c3ccccc32)cc1 | inactive | –
73 | CN=C1S/C(=C\c2c(OC)cc(OC)cc2OC)C(=O)N1C | inactive | –
74 | O=c1c2cc3c(=O)n(CC4CCCO4)c(=O)c3cc2c(=O)n1CC1CCCO1 (stereo not given) | inactive | –
75 | Cc1nc(C)c(C(=O)Nc2ccc(C)c(F)c2)o1 | inactive | –
